The text below walks through data of PubChem BioAssay AID1851 (National Center for Advancing Translational Sciences (NCATS), 2009).

Screen size: about 16,000 compounds; about 5,100 (32%) were called active. About 25% were inconclusive and are not listed. The call rests on the fitted dose curve; in most records, active means well fitted curve in the direction sought with a large enough effect; inconclusive means small, poorly fitted or top-dose-only effect, or effect the other way; inactive means no such curve, though single readings can be large or run the other way. The list shows a part of the results.
On the % scale 0 is the no-effect control and ±100 the full control effect.

Cytochrome P450 3A4 (Homo sapiens), sequence (P08684 whole entry, looked up): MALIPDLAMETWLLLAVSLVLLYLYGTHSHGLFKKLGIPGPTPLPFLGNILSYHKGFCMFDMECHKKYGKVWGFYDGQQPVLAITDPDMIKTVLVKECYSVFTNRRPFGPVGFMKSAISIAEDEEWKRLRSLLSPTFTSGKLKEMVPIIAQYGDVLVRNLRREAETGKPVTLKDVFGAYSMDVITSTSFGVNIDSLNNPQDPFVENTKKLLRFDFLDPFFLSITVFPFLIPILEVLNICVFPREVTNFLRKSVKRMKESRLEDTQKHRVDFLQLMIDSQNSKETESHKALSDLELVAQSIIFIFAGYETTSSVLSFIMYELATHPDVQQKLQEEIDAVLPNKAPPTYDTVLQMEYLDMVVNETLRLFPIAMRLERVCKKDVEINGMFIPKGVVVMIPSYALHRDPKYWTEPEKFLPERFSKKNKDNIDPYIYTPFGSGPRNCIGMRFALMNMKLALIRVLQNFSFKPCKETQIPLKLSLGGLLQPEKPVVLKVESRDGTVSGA

The assay addresses Cytochrome P450 3A4 (Homo sapiens) (UniProt P08684). As to the kind of experiment: Cytochrome panel assay with activity outcomes. Conditions: recombinant CYP, pro-luciferin dealkylation, luminescence, p450-cyp3a4; series mostly up to 57.1 µM; activity, negative = inhibition: at the top concentration.
On to `CCO[C@H](c1cc(OC)cc([N+](=O)[O-])c1OC)[C@H](C)/C=C\CC(=O)OC`, for which the half-maximal activity concentration (AC50) (as a rule, the concentration giving half of the maximal activity seen) is 3.98 µM (active). `CCC1C(=O)N=C(SCC(=O)Nc2ccc(C(=O)OC)cc2)NC1=O` (stereo not drawn): the “activity, negative = inhibition” value is 13.9% (inactive).

Take `COC(=O)c1ccc(NC(=O)C2CCCCC2C(=O)O)cc1` (stereo not drawn): the “activity, negative = inhibition” value is 7.03% (inactive). `O=C(O)c1ccc(C(=O)Nc2cccc3ccccc23)c(C(=O)O)c1`: the activity, negative = inhibition is -18.5% [at 11.4 µM] (inactive). Take `NCCCCCC(=O)O`: the AC50 entry was “inactive”. `CN(C)Cc1ccccc1-c1cncnc1NC1CC1`: the concentration at half-maximal activity (AC50) is 12.6 µM (active). The same measure, in the same setting: under `O=C(Nc1cccc(NC(=O)c2ccccc2[N+](=O)[O-])n1)c1ccccc1[N+](=O)[O-]` stands 10 µM (active); under `COc1ccc(Cl)cc1NC(=O)CN1C(=O)CSC1=O`, 7.94 µM (active). Same read-out and setting: the figure for `c1ccc(-c2nc3ccccn3c2NCc2ccc3c(c2)OCO3)cc1` is 0.501 µM (active).

With `C#CCOCCCC(=O)O`, the activity, negative = inhibition was 0.116% [at 11.4 µM] (inactive). `CC(C)CO/N=C1/C[C@@H](O)[C@@H](O)[C@@H]2[C@H]3C(=O)N(c4ccc(F)cc4F)C(=O)[C@@H]3CC[C@@H]12`: the activity, negative = inhibition is 0.624% [at 11.4 µM] (inactive). Turning to `Cc1ccc(NC(=O)c2c(C(F)(F)F)nn(C)c2SCc2cccc(C(F)(F)F)c2)cc1C`, the half-maximal activity concentration (AC50) is 3.16 µM (active). Same read-out and setting: under `CN(C)Cc1ccccc1-c1nccc(N(C)C)n1` stands 10 µM (active). With `N[C@@H](CSS(=O)(=O)O)C(=O)O`, the “activity, negative = inhibition” value was -15.1% (inactive). Still for that read-out and setting: the figure for `COc1ccccc1C(=O)NC(=S)N1CCCc2ccccc21` is 14.7% (inactive).

As for `C#CCSc1nncn1C(=O)/C=C/c1ccccc1`, the “activity, negative = inhibition” value was -0.406% [at 2.29 µM] (inactive). Regarding `CC(=O)N1CCN(c2nc(C)nc3sc4c(c23)CCC(C)C4)CC1` (stereo not drawn), the “activity, negative = inhibition” value is -28.1% (inactive). Turning to `COC(=O)C/C=C\[C@@H](C)[C@@H](/C=N\OC[C@@H]1O[C@H](c2ccccc2)C=C[C@@H]1Oc1ccc(OC)cc1)OC`, the AC50 was 3.16 µM (active).

Turning to `C[C@@H](C(=O)NCc1ccc(S(C)(=O)=O)cc1)[C@@H]1C[C@@]1(C)[C@@H](NC(=O)OCc1ccccc1)c1ccccc1`, the concentration at half-maximal activity (AC50) is 1 µM (active). Consider `O=[N+]([O-])c1cccc2c(Br)[nH]nc12`, for which the AC50 was 12.6 µM (active). For the compound `CC(C)N(CCNC(=O)C1CCN(S(=O)(=O)N2CCOCC2)CC1)Cc1ccccc1`, the “activity, negative = inhibition” value was 22.3% (inactive). `COC(=O)c1ccccc1N/C=C1\CCc2c(c(C)nn2-c2ccccn2)C1=O`: the concentration at half-maximal activity (AC50) was 14.1 µM (active).

Regarding `COC(=O)c1sc2ncccc2c1OCc1c(Cl)cccc1Cl`, the “activity, negative = inhibition” value is -24.4% [at 11.4 µM] (inactive). Same read-out and setting: the figure for `CCOC(=O)C1=C(CSc2nc(-c3ccccc3)ccc2C#N)OC(N)=C(C#N)C1c1ccc(OC)cc1` (stereo not drawn) is -22.9% [at 2.29 µM] (inactive). Still for that read-out and setting: the figure for `O=C(Oc1ccccc1)N1CCC2(CC1)CCN(c1ccncc1)CC2` is -14.1% (inactive); for `O=C(CCC(=O)OCc1ccc(C(=O)Oc2ccccc2)cc1)Nc1cccc2ccccc12` it is -4.93% (inactive); for `COc1ccc(/C=C/C(=O)c2ccoc2)cc1` it is -1.98% (inactive).

Regarding `COc1ccccc1CNc1ccnc(-c2ccc3c(c2)OCO3)n1`, the AC50 was 1.58 µM (active). As to `O=C(CN1C(=O)NC2(CCCC2)C1=O)NCCC1=CCCCC1`, the “activity, negative = inhibition” value is -28.6% (inactive). The same measure, in the same setting: the figure for `CCCCCCCCCCCC1=C(O)C(=O)C=C(O)C1=O` is 9.54% (inactive). As for `CCOC(=O)CC(=O)CSc1nc(-c2ccccc2)cc(-c2ccc(Cl)cc2)c1C#N`, the AC50 was 17.8 µM (active). Turning to `COc1ccccc1CNc1cc(-c2cccc(NS(C)(=O)=O)c2)ncn1`, the AC50 was 5.01 µM (active). Take `CO[C@@H]1COC(=O)[C@H]2CCCN2C(=O)[C@@H](C)COC(=O)C/C=C\[C@H]1C`: the activity, negative = inhibition was -15.8% [at 11.4 µM] (inactive). Same read-out and setting: under `C[C@@H](C1=C(CCN(C)C)Cc2ccccc21)c1ccccn1` stands -14.4% (inactive). Turning to `COCCCNC(=O)Cn1nc(-c2ccccc2OC)ccc1=O`, the “activity, negative = inhibition” value is -9.12% (inactive). Regarding `CCN(CC(=O)NCc1cccs1)S(=O)(=O)c1ccc(C(C)C)cc1`, the half-maximal activity concentration (AC50) is 7.08 µM (active). Regarding `CCC(C)c1ccc(Nc2ncccc2C#N)cc1` (stereo not drawn), the activity, negative = inhibition was -6.67% [at 2.29 µM] (inactive). Turning to `O=c1[nH]c2cc(Br)cnc2nc1/C=C(\O)c1ccc(F)cc1`, the half-maximal activity concentration (AC50) is 5.01 µM (active). Regarding `COc1ccc(Cl)cc1N=Nc1ncc[nH]1`, the AC50 was 10 µM (active). For the compound `COc1ccc(OC)c(CNC(=O)CCNC(=O)Cn2ccc3ccccc3c2=O)c1`, the activity, negative = inhibition was 5.01% [at 2.29 µM] (inactive).

For `Cc1cc(N)n(-c2ccc3ccccc3c2)n1`, the AC50 is 28.2 µM (active). On the same count and under the same terms, under `COc1ccc2oc(-c3ccc(C)c(NC(=O)CSc4ccc(Cl)cc4)c3)nc2c1` stands 11.2 µM (active); under `CC1CCc2cc(F)ccc2N1C(=O)CSc1nnc2c(n1)[nH]c1ccc(F)cc12` (stereo not drawn), 2 µM (active).

Take `O=C(Nc1nnc(SCc2c(Cl)cccc2Cl)s1)C1CCCO1` (stereo not drawn): the half-maximal activity concentration (AC50) was 12.6 µM (active). Regarding `CN(C)S(=O)(=O)Oc1ccccc1C(=O)Nc1cccc(C(F)(F)F)c1`, the concentration at half-maximal activity (AC50) was 11.2 µM (active).

Take `COc1ncc2nc(-c3ccc(F)cc3)c(=O)n(Cc3ccc(F)cc3)c2n1`: the AC50 is 3.16 µM (active). For the compound `COc1cc(/C=N/Nc2snc(SC)c2C#N)cc(OC)c1OC`, the AC50 is 7.94 µM (active).

As for `COCCN1C(=O)C(=O)/C(=C(/O)c2cccc(OC)c2)C1c1ccc(C)o1` (stereo not drawn), the “activity, negative = inhibition” value was -3.3% (inactive). Still for that read-out and setting: under `Cc1cc(N2C(=O)C(O)=C(C(=O)c3ccco3)C2c2ccc(O)cc2)no1` (stereo not drawn) stands -0.524% (inactive).

For the compound `COc1ccc(C(=O)N2CC3(CC(c4cccc([N+](=O)[O-])c4)=NO3)C[C@H]2C(=O)NCC(N)=O)cc1` (stereo partly drawn), the activity, negative = inhibition was 15.2% [at 2.29 µM] (inactive). With `Cc1ccc2[nH]c(-c3ccccc3)c(CN(C)C)c(=O)c2c1`, the activity, negative = inhibition is 9.06% [at 2.29 µM] (inactive).

With `Cc1cc(C)c2c(=O)[nH]c(SCC(=O)N(C)C)nc2n1`, the “activity, negative = inhibition” value is -16.7% (inactive). Turning to `Cc1noc(C)c1-c1nc(NC2CCNCC2)c2ccccc2n1`, the “activity, negative = inhibition” value was -11.4% (inactive).
